In all, about 320,000 compounds went through this assay and about 1,700 (0.53%) were called active. What follows is part of a selection rich in actives, with near analogues and random picks from the rest. Unmarked numbers belong to inactive results.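 Rule for the calls: active = inhibition above the campaign mean of all compounds plus 3 SD (cut at about 26% in these data); inactive = the rest.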
Target: Protein phosphatase methylesterase 1 (Homo sapiens) (UniProt Q9Y570)
Assay: PME-1 inhibitors via competitive probe labeling, primary screen, biochemical, fluorescence polarization, FP-Rh probe, HTS (AID 2130);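 note: competitive labeling of PME-1 active site by serine hydrolase directed probe; 0% = PME-1 with DMSO and 100% = wells lacking PME-1 enzyme; inhibitors block probe labeling so polarization falls and inhibition rises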
Details: recombinant PME-1, FP-Rh probe fluorescence polarization; at 5.9 µM; hits give high values

Protein phosphatase methylesterase 1 (Homo sapiens), sequence (Q9Y570 whole entry, looked up): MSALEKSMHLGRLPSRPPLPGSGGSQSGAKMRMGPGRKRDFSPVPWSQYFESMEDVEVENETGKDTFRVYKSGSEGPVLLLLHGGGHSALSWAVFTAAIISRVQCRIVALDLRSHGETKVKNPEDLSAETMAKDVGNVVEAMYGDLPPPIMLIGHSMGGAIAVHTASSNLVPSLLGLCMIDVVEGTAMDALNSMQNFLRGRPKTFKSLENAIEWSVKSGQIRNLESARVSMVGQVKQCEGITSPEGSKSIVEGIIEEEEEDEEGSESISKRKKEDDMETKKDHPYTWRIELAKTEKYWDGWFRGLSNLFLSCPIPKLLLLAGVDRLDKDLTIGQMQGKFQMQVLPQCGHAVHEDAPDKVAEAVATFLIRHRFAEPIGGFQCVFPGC

SMILES	inhibition
COc1cccc(C2Nc3cccc4cccc(c34)N2)c1	14.7%
CC(=O)c1c(C)n(-c2ccc(C)cc2)c2ccc(O)cc12	-0.87%
Cc1ccc(-c2ccnc3nc(Sc4ncc(C(F)(F)F)cc4Cl)nn23)cc1	-0.19%
CCCCN1C(N)=NC[C@@H]1CC1CCCCC1	-2.94%
Cc1csc2nc(COC(=O)c3cccc(N(C)C)c3)cc(=O)n12	3.78%
CSc1nc2nc(-c3cccc(C(F)(F)F)c3)ccn2n1	-7.13%
COc1cc2ccccc2cc1C(=O)Nc1ccc(NC(=O)c2cccs2)cc1	-34%
COc1cccc(CNC(=O)CN2C(=O)NC(Cc3ccccc3)(c3ccccc3)C2=O)c1 (centres undefined)	-2.37%
COc1ccccc1C(=O)NC(CCSC)C(=O)NNC(=O)c1ccccc1C (centres undefined)	-6.59%
O=C(CCn1nnc2ccccc21)OCC(=O)c1ccc([N+](=O)[O-])cc1	-1.86%
O=S(=O)(Nc1ccccc1Cl)c1cccc2nsnc12	-1.38%
O=S(=O)(NC1CCCC1)c1ccc(-n2cnnn2)cc1	-6.91%
COc1cccc(C(=O)Nc2nnc(S(=O)(=O)N3CCCCC3)s2)c1	-0.5%
Cc1cccc(N(Cc2ccccc2)C(=O)c2cc(S(=O)(=O)N3CCOCC3)ccc2F)c1	8.02%
O=c1c2sccc2nc(SCc2cc(=O)n3ccccc3n2)n1-c1ccc(Br)cc1	6.68%
Cc1ccc(N(C(=O)C(F)(F)F)C(C(=O)NC2CCCCC2)c2ccncc2)cc1C (centres undefined)	3.24%
COc1ccc(C(=O)OC(C)C(=O)NC2CCCC2)cc1S(=O)(=O)N1CCOCC1 (centres undefined)	2.8%
Cc1ccc(-c2csc(-c3c[nH]c4ccccc34)n2)cc1	27.5% (active)
O=C(NCc1ccc(Cl)cc1)C1CCN(S(=O)(=O)c2cccs2)CC1	11.3%
CCO[C@H]1OC(C(=O)N2CCN(Cc3ccccc3)CC2)=C[C@@H](c2cn(C(C)=O)c3ccccc23)[C@@H]1CCCO	10.4%
COc1cccc(N2CCN(CC(=O)Nc3ccnn3C3CCCC3)CC2)c1	0.47%
CCOc1ccc2nc(Nc3nc4ccc(NC(C)=O)cc4s3)sc2c1	50.7% (active)
FC(F)(F)c1cccc(-c2nc(COc3ccc(Cl)cc3Cl)no2)c1	-0.04%

SMILES	inhibition
Cc1ccc(C2C3=C(Nc4[nH]n(-c5ccccc5)c(=O)c42)c2ccccc2C3=O)cc1 (centres undefined)	36.4% (active)
CC1CCC(CN2CCN=C2N(C)C)CC1 (centres undefined)	0.76%
COC(=O)COc1cccc2c(=O)n(CC(=O)NCc3ccccc3)ccc12	-7.45%
CSCCC(NS(=O)(=O)/C=C/c1ccccc1)C(=O)N1CCC(C)CC1 (centres undefined)	6.82%
CC(C)(C)OC(=O)NNc1c2ccccc2nc2ccccc12	17.6%
Cc1ccc(NC(=O)N2CCC(c3nc4c(nnn4Cc4c(F)cccc4Cl)c(=O)[nH]3)CC2)cc1	4.6%
O=C(CNCc1cccs1)Nc1cc(S(=O)(=O)N2CCCC2)ccc1Cl	22%
Cc1cc(C)cc(NC(=S)NCCc2c[nH]c3ccccc23)c1	26.7% (active)
CCc1nnc(NC(=O)c2sc3nc(C)cc(COC)c3c2N)s1	-5.69%
COCCOC(=O)c1sc(=S)n(CCOC)c1N	35% (active)
CCOC(=O)c1c(C)[nH]c(C2=NNC(=NC(C)COC)SC2)c1C (centres undefined)	-7.22%
O=C(NCCc1c[nH]c2ccccc12)c1cccc(Br)c1	4.14%
COC(=O)[C@H](C)NC(=O)Nc1ccc(OC(F)(F)F)cc1	0.46%
O=S(=O)(c1cnccc1N1CCN(/N=C/c2ccc(Br)cc2)CC1)N1CCCCC1	1.2%
Cc1nc(NC(=O)c2cccc(Cl)c2)sc1-c1csc(Nc2cccc(Cl)c2)n1	32.1% (active)
COc1ccc(NC(=O)[C@H](NC(=O)[C@@H]2Cc3ccccc3CN2)c2ccccc2)cc1	-3.82%
CC(C)CCOc1ccc(C(=O)C[N+]2(C)CCOCC2)cc1	1.1%
COc1ccccc1-c1sc2ccccc2c1-c1ccc(C(C)=O)cc1	33.6% (active)
CCc1ccccc1OCC(=O)Nc1ccc(C)c(S(=O)(=O)N2CCCCCC2)c1	-30.7%
COC(=O)COc1ccc2c(c1C)O/C(=C\c1ccco1)C2=O	-9.46%
C/C=C/C(=O)Nc1ccc(N2CCN(c3ccc(C(F)(F)F)cn3)CC2)nc1	-7.12%
COc1ccccc1-c1c(C)nn2c(C)c(C(C)=O)cnc12	-0.93%
CC1C(c2ccccc2)=[N+]([O-])C2(CCCC2)N1O (centres undefined)	-10.2%

SMILES	inhibition
COc1cc(NS(=O)(=O)c2ccc(NC(=O)c3ccc([N+](=O)[O-])cc3)cc2)ncn1	4.2%
N#Cc1c(C(F)(F)F)cc(-c2cccs2)nc1N1CCCCC1	2.44%
CN=C1C=C/C(=N/N=c2\ccn(O)cc2C)C=C1C	-11%
CC(=O)N1CCc2c(sc(NC(=O)CCS(=O)(=O)c3ccccc3)c2C#N)C1	-1.35%
Cc1ccc(Cl)c(OCC(=O)N2CCc3ccccc3C2)c1	2.04%
COc1ccc(NC(=O)CCCNC(=O)Cn2cnc3sc4c(c3c2=O)CCCC4)cc1OC	3.69%
CC(=O)N/C(=C/c1ccc(Cl)cc1)C(=O)NCCc1c[nH]c2ccccc12	1.47%
O=C(NCc1cccs1)C1CCN(S(=O)(=O)c2ccc3c(c2)OCCO3)CC1	10.8%
CCOc1ccc(-c2cn(S(=O)(=O)c3cccc4nsnc34)nc2N)cc1	2.2%
CCCCCCC(=O)Nc1nc(C)c(-c2csc(Nc3cccc(OC)c3)n2)s1	16.8%
CC(=O)NC1=NN(C(C)=O)C(C)(c2ccc(Cl)s2)S1 (centres undefined)	-1.89%
CCCc1cc(-c2nc(-c3ccc(C)cc3)cs2)ccn1	-6.39%
COc1ccc2nc(NC(=O)c3ccc(Br)s3)sc2c1	-12.8%
CCc1ccc(NC(=O)CN2C(=O)COc3ccc(S(=O)(=O)N4CCCC4)cc32)cc1	-0.43%
COC(=O)CSc1nc2c(c(C3CC=CCC3)c1C#N)CCC2 (centres undefined)	-1.86%
Cc1ccc(NC(=O)Cc2nnc(SCC(=O)Nc3nncs3)n2C)cc1	5.14%
COc1ccc(NC(=O)CCNC(=O)Cn2cnc3sc4c(c3c2=O)CCCC4)cc1OC	-4.87%
O=C(Oc1cccc(N2C(=O)C3C4c5ccccc5C(c5ccccc54)C3C2=O)c1)c1ccco1 (centres undefined)	2.64%
Cc1[nH]c2c(C(=O)N3CCCC(CCC(=O)NCc4ccccc4F)C3)cccc2c1C (centres undefined)	28.6% (active)
COCCNC(=O)c1ccccc1NS(=O)(=O)c1ccc(C)c([N+](=O)[O-])c1	-1.62%
COc1ccc(/C=N/Nc2nc3ccccc3o2)cc1OC	23.1%
CCCCC(=O)Nc1nc(C)c(-c2csc(Nc3ccc(Cl)cc3)n2)s1	16.9%
COc1ccc(NS(=O)(=O)c2cc(NC(=O)CC(=O)c3ccc([N+](=O)[O-])cc3)ccc2C)cc1	27% (active)

SMILES	inhibition
Cc1cccc(C)c1NC(=S)N1CCCCCC1	-3.93%
CC[N+](C)(CC)CCC[n+]1c(-c2ccccc2)c2cc(N)ccc2c2ccc(N)cc21	54.4% (active)
CCCCCN(C(=O)CCC(=O)OCCOc1ccc(OC)cc1)c1c(N)n(CCCC)c(=O)[nH]c1=O	-1.09%
CCOc1ccc(S(=O)(=O)N(CC(=O)NCC(F)(F)F)Cc2ccco2)cc1	-1.32%
COC/C=C/C1=CC2=CC(=O)C(C)(OC(=O)CCC(=O)OC)C(=O)C2=CO1 (centres undefined)	-1.35%
COc1ccc(CC(=O)NC2CCSc3ccccc32)cc1OC (centres undefined)	8.44%
O=C(N/N=C/c1cccnc1)c1cc2ccccc2cc1O	12.5%
CCOc1ccc2nc(NC(=O)CSc3nc4c(c(=O)n(C)c(=O)n4C)n3CC)sc2c1	1.27%
CCN1CCN(C(=O)N[C@@H](C(=O)N[C@@H]2C(=O)N3C(C(=O)O)=C(CSc4nnnn4C)CS[C@H]23)c2ccc(O)cc2)C(=O)C1=O	1.33%
O=S1(=O)CCOC[C@H](CC2CCCCC2)N1Cc1ccc(F)cc1	1.92%
COc1ccc2nc(Nc3nc4cc5c(cc4s3)OCCO5)sc2c1	92.8% (active)
Clc1ccc(Nc2nc(-c3cccs3)cs2)nc1	14.9%
C=CCn1cc(-c2cccc(C(F)(F)F)c2)cc(C#N)c1=O	1.51%
COc1ccc(F)cc1C(=O)COC(=O)c1n[nH]c(=O)c2ccccc12	2.97%
Oc1ccc(C2Nc3cccc4cccc(c34)N2)cc1	53.6% (active)
Nc1nonc1-n1nnc(C(=O)N/N=C/c2c[nH]c3ccccc23)c1-c1ccccc1	34.1% (active)
COC(=O)c1sc(=S)n(-c2ccc(Cl)cc2)c1C	-0.65%
O=C(CN1C(=O)NC2(CCCCC2)C1=O)NCCc1c[nH]c2ccccc12	1.73%
CCOC(=O)C1(Cc2ccccc2C(F)(F)F)CCN(C(=O)c2cc(C)n(C)n2)CC1	-3.56%
O=C(Nc1ccccc1C(=O)N1CCOCC1)c1ccc(Cl)cc1	-4.46%

Reference: PubChem BioAssay AID2130 (The Scripps Research Institute Molecular Screening Center, 2009)
